Compound activity deposited in PubChem BioAssay by National Center for Advancing Translational Sciences (NCATS).
GLP-1R agonist: activates the human GLP-1 receptor; HEK293 GLP-1R CRE-luciferase, luminescence, 4-6 h; cells express a hypersensitive GLP-1R form; Potency, µM (top dose mostly 45.6 µM), for the others: at the highest dose activation, hits mostly activators; actives 0.007% (n = 380,000); AID 624172; also: % of control where 0% means no effect
Target sequence (P43220 whole entry, looked up): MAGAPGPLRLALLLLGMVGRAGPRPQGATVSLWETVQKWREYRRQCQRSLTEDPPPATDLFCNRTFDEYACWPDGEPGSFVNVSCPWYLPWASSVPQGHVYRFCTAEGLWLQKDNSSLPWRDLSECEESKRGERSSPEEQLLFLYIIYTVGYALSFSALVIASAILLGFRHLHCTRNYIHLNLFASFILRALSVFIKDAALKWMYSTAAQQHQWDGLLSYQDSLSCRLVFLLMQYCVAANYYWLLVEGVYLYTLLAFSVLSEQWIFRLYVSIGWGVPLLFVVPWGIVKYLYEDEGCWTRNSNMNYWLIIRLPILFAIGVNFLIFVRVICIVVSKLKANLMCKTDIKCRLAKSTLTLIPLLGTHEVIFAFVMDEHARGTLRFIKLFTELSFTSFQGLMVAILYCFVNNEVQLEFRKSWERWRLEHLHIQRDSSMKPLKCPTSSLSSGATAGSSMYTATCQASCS
GLP1R cytotox: cytotoxic in the GLP-1 receptor inverse agonist counter-screen. HEK293 cAMP-luciferase reporter cells, luminescence, 24 h. Potency, µM (highest dose often 38.3 µM), for the others: top-dose activity change, negative = inhibition, actives largely listed as inhibitors. actives 0.13% (n = 410,000). AID 624418;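 also: loss of luciferase light is scored as toxicity; % is scaled to controls: 0 for no effect and ±100 for the full control effect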
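Cells in DMEM/10% Nu serum/1% pen-strep, 1536-well format. Pre-incubated 12 h, dosed with 23 nL compound, incubated a further 24 h. Luciferase detection, 12 min at room temp, luminescence.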
GLP-1R inv ag: GLP-1 receptor (human) inverse agonism. HEK293 GLP-1R CRE-luciferase, luminescence, 24 h; GLP-1R form is constitutively active. Potency, µM (titrated, usually from 38.3 µM), for the others: at the highest dose activity change, negative = inhibition, actives largely listed as inhibitors. actives 1.6% (n = 410,000); also: % is scaled to controls: 0 for no effect and ±100 for the full control effect; nearly all actives have a fitted effect of over 55% in size
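Seeding at 200 cells/uL, 12 h culture, 24 hr compound treatment, then luciferase reagent and a luminescence read; cells are HEK293 stably expressing a constitutively active GLP-1R plus cAMP-responsive luciferase.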
BRCA1 expr up: increases BRCA1 expression. actives 1.1% (n = 380,000). MCF7-BRCA1-FFLuc reporter, luminescence, 48 h; response scale: scaled: vehicle 0%, 10 µM genistein 100%. Potency, µM (series often up to 46.1 µM), without a hit: at the highest dose activation, hits mostly activators. AID 624202; also: nearly all actives have a fitted effect of over 80% in size
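Using MCF7 cells harboring a BRCA1 firefly luciferase reporter, plated 2 h before compound pinning, the screen measured luminescence after 48 h incubation. Responses were normalized to DMSO and 10 microM genistein, then fitted for concentration-effect.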
* hit, by the source's call; i = inactive; u = inconclusive; x = no result shown. In the library only some 2.6% were active in any assay of this set; here they are far more common. Calls follow the shape of the dose curve; as a rule, active = well fitted curve in the direction sought with a large enough effect; inconclusive = small, poorly fitted or top-dose-only effect, or another doubt; inactive = no such curve, though single readings can be large; an effect the other way counts as inactive or inconclusive. Potency is read from the fitted curve at half-maximal effect.

SMILES	GLP-1R agonist	GLP1R cytotox	GLP-1R inv ag	BRCA1 expr up
O=C(CN1CCCCC1)NC(=O)NC1CCCC1	8%	10%	39%	0%
CC(C)(C)OC(=O)N(Cc1ccccc1)Cc1ccccc1OCc1cccc(NC(=O)C2CC2)c1	3%	-2%	10µM*	-23%
Cn1cnnc1SCC(=O)Nc1ccc2nc(SCc3ccccc3F)sc2c1	0%	-16%	0%	4µM*
O=C(Nc1nc2n(n1)C(c1ccc(F)cc1)C=C(c1ccccc1)N2)c1cccc([N+](=O)[O-])c1 (stereo not drawn)	x	89%	22%	x
O=C(O)/C=C/c1ccc2ccccc2c1	x	x	x	4%
CCc1ccc(OCc2ccc(C(=O)O)o2)cc1	-6%	17%	4µM*	u
CN(C)S(=O)(=O)c1ccc(C(=O)Nc2ccc3ncccc3c2)cc1	19%	-13%	56%	13µM*
CCC1CCCCN1C(=O)CCS(=O)(=O)c1cc2c(cc1C)NC(=O)CO2 (stereo not drawn)	-5%	-4%	10%	-1%
CC(C)C(=O)Nc1cccc(COc2ccc(CN(CCc3ccccc3)C(=O)OC(C)(C)C)cc2)c1	-1%	13%	6.3µM*	-16%
CCOc1ccc(C(=O)COC(=O)c2c(-c3ccccc3)noc2C)cc1	10%	u	10µM*	-34%
CCn1c2ccccc2c2cc(NC(=O)N3CCCCC3)ccc21	17%	-8%	10µM*	8.9µM*
Oc1ccc(-c2csc(Nc3ncccn3)n2)cc1	7%	-6%	-18%	u
Cc1ccc(C)c(NC(=S)c2ccccn2)c1	0%	u	u	15%
O=C(NC(=S)Nc1ccccc1Br)c1ccco1	16%	u	u	13µM*
CN1CCC(C(=O)N2CCCC(C(=O)c3ccc4c5c(cccc35)CC4)C2)CC1 (stereo not drawn)	-1%	-8%	8.9µM*	-19%
CNCc1cc(Br)c(OCC(=O)Nc2ccccc2OC)c(OC)c1	25%	8%	u	-20%
O=C(c1ccc(S(=O)(=O)Cc2cc(F)ccc2F)c([N+](=O)[O-])c1)N1CCCCC1	-32%	u	u	-59%
CCOC(=O)c1nn(-c2ccc3c(c2)CCN3C(C)=O)cc1O	0%	-17%	11µM*	-47%
O=S(=O)(c1cccs1)N1CN(Cc2cccs2)c2nc3ccccc3nc21	6%	-2%	10µM*	-27%
O=C(COc1ccc(C(=O)c2ccccc2)cc1)NC1CCCCC1	-10%	20%	3%	-28%
CCOc1ccc(C(=O)N2CCCC(c3nc(-c4ccc(C)o4)no3)C2)cc1 (stereo not drawn)	15%	-6%	11µM*	5%
O=C(Cc1ccccc1)Nc1cccc(NC(=O)c2cccs2)c1	12%	15%	13µM*	-22%
CCCC(=O)Oc1c(S(=O)(=O)c2ccc(C)cc2)c(C)nn1C(C)(C)C	-2%	u	5.6µM*	-13%
CCN(CC)C(=O)C1CCCN(c2ncnc3c2nc2n3CCCCC2)C1 (stereo not drawn)	x	-6%	11%	x
O=C(NCc1ccc(F)cc1)C1CCN(S(=O)(=O)c2ccc(Br)s2)CC1	6%	-7%	10µM*	-22%
SMILES	GLP-1R agonist	GLP1R cytotox	GLP-1R inv ag	BRCA1 expr up
CCCCCCNC(=O)c1c(O)c2cccc3c2n(c1=O)CCC3	-1%	65%	6%	-30%
COc1ccc(C(=O)COC(=O)c2cccc(-n3cnnn3)c2)c(OC)c1	12%	-5%	34%	2.5µM*
COc1cccc(NCc2cc(=O)oc3cc(C)c(C(C)C)cc23)c1	17%	-18%	11µM*	-40%
O=C(CSc1nccn(-c2cccc(F)c2)c1=O)Nc1ccc(Cl)cc1F	5%	2%	7%	-41%
Cn1c(-c2ccccc2)cnc1SCC(=O)N1CCCCC1	-31%	-13%	4µM*	u
CCCCOc1ccc(C(=O)NC)cc1	-2%	21%	4%	49%
O=C(COc1ccc(Cl)cc1)NCCc1csc(-c2ccc(C(F)(F)F)cc2)n1	x	3%	u	x
CC(C)(c1ccccc1)c1ccc(OCCN2CCOCC2)cc1	2%	9%	u	-5%
CCn1cnc2cc(NC(=O)c3ccc(C)cc3)ccc21	1%	-11%	-15%	4.5µM*
CCOC(=O)c1c(S(=O)(=O)NCC(=O)N2CCN(c3cccc(Cl)c3)CC2)c(C)n(C)c1C	x	27%	8%	x
O=C(c1ccncc1)N(c1ccc2oc3c(c2c1)CCCC3)S(=O)(=O)c1cccc([N+](=O)[O-])c1	-20%	-3%	10%	-31%
Cc1ccc(NC(=O)Cn2c(-c3cncs3)nc3ccccc32)cc1Br	x	0%	7%	x
COC(=O)c1sc2nc3c(cc2c1N)COC(C)(C)C3	-2%	-1%	1%	4.5µM*
O=C(CNC(=S)N(Cc1ccccc1)Cc1ccccc1F)NCCc1ccc(Cl)cc1	8%	-29%	4µM*	-82%
CC(c1ccccc1)N(CCC(c1ccccc1)C1CCOC(C)(C)C1)C(=O)c1ccco1 (stereo not drawn)	-39%	-11%	10µM*	-55%
CCOC(=O)c1c(C)[nH]c(C)c1S(=O)(=O)N1CCC(C(=O)Nc2ccc(F)cc2F)CC1	x	-8%	11%	-9%
CCOC(=O)Cn1nc(-c2ccccc2)ccc1=O	4%	2%	0%	39%
CC(C)(C)NC(=O)C(c1ccccc1)n1c(=O)c(-c2cc3ccccc3[nH]2)nc2ccccc21 (stereo not drawn)	x	i	u	x
CC(=O)c1ccc(OCc2cc(C(=O)N(C)Cc3cc(C)no3)no2)cc1	0%	-3%	18%	66%
CCc1ccc(NC(=O)CSc2nc3c(sc4ccccc43)c(=O)n2CCCOC(C)C)cc1	-2%	3%	15%	10%
c1ccc2c(c1)CCN(c1nc(CN3CCOCC3)nc3sc4c(c13)CCCC4)C2	21%	4%	8.9µM*	-46%
CCN(CC(=O)Nc1cc(S(=O)(=O)N2CCCCC2)ccc1Cl)Cc1ccccc1	3%	9%	5.6µM*	-65%
O=C(CN1CCN(c2ncc(C(F)(F)F)cc2Cl)CC1)N1CCN(c2ncc(C(F)(F)F)cc2Cl)CC1	-5%	3%	4.5µM*	-65%
O/N=C/c1cc(Br)cc(Br)c1OCc1ccccc1	5%	-5%	10µM*	-30%
CCCCCC(=O)Nc1ccc(NC(=O)c2cc3ccccc3o2)c(OC)c1	x	19%	-3%	x
SMILES	GLP-1R agonist	GLP1R cytotox	GLP-1R inv ag	BRCA1 expr up
S=C1NCCc2ccccc2C1c1ccccc1 (stereo not drawn)	1%	u	11µM*	-16%
O=C(Nc1ccccc1)Nc1csc2ccccc12	0%	0%	8.9µM*	56%
COc1ccc(NC(=O)Nc2cccc(OC)c2)cc1	6%	-15%	-3%	11µM*
Cc1ccc2c(c1Br)C(O)(CC(=O)c1ccc(F)cc1)C(=O)N2 (stereo not drawn)	x	3%	0%	x
CN(Cc1ccccc1)c1ncnc2c1cnn2-c1ccccc1	14%	3%	0%	u
O=C(Nc1ccc(Cl)cc1)c1sccc1-n1cccc1	16%	2%	4.5µM*	-13%
CCOc1ccc(CN2C(=O)C(=O)c3cccc(C)c32)cc1OC	x	u	9%	x
